From PubChem BioAssay (EPA / NIEHS) come the findings set out here.

SMILES strings stand for the structures. Results filed as inconclusive are left out. Activity calls are given as the source filed them. How the source made its calls, unless noted: active means hit-call score of the fitted dose curve at least 0.9, where 1 is the maximum; inactive means score below 0.9.

Read-out in test [1]: Pyruvate Dehydrogenase Kinase 4 (PDK4), PDK4 (gene 5166)
The test can be described thus: LTEA_HepaRG_PDK4: Life Technologies and Expression Analysis (LTEA) Assay for Pyruvate Dehydrogenase Kinase 4 (PDK4) using HepaRG (AID 2283525). To be noted: mRNA level, 48 h; actives raise or lower the signal. The procedure, abridged: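 In this multiplexed human HepaRG expression assay, cells are treated 48 h with test chemicals across an eight-point range starting at 100 uM. PDK4 mRNA changes, normalized to ACTB/GAPDH/POLR2A, are fitted in both directions relative to vehicle.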

Read-out in test [2]: NAD(P)H dehydrogenase [quinone] 1 (NQO1), NQO1 (gene 1728)
The test can be described thus: LTEA_HepaRG_NQO1: Life Technologies and Expression Analysis (LTEA) Assay for NAD(P)H dehydrogenase [quinone] 1 (NQO1) using HepaRG (AID 2283526). To be noted: mRNA level, 48 h; actives raise or lower the signal. The procedure, abridged:
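Differentiated HepaRG cells, plated 48 h and then switched to serum-free induction medium, were exposed in duplicate for 48 h to 8-point half-log concentrations up to 100 uM in 0.5% DMSO. mRNA measured by qRT-PCR, normalized to ACTB, GAPDH, POLR2A; bidirectional fit versus DMSO.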

Read-out in test [3]: Nuclear factor erythroid 2-related factor 2 (Homo sapiens) (UniProt Q16236)
Put plainly: LTEA_HepaRG_NFE2L2: Life Technologies and Expression Analysis (LTEA) Assay for Nuclear factor erythroid 2-related factor 2 (NFE2L2) Transcription Factor using HepaRG (AID 2283527).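 On outcome: TaqMan qRT-PCR transcript level normalised to ACTB GAPDH and POLR2A housekeeping genes.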 To be noted: mRNA level, 48 h; actives raise or lower the signal. In short, it runs like this: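 Transcript level of NFE2L2 is the read-out, measured by microfluidic TaqMan qRT-PCR and normalized to three housekeeping genes. Human HepaRG cultures received test chemical for 48 h at up to 100 uM in half-log steps. Gain or loss of signal is fitted relative to 0.5% DMSO.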

Read-out in test [4]: succinate dehydrogenase complex iron sulfur subunit B (SDHB), SDHB (gene 6390)
The test can be described thus: LTEA_HepaRG_SDHB: Life Technologies and Expression Analysis (LTEA) Assay for succinate dehydrogenase complex iron sulfur subunit B (SDHB) using HepaRG (AID 2283528). To be noted: mRNA level, 48 h; actives raise or lower the signal. The procedure, abridged:
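HepaRG, 48 h exposure, 8-pt half-log series from 100 uM in 0.5% DMSO, duplicates. Readout: SDHB mRNA by Fluidigm qRT-PCR vs housekeeping genes; bidirectional fit relative to DMSO.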

Read-out in test [5]: Signal transducer and activator of transcription 3 (Homo sapiens) (UniProt P40763)
Put plainly: LTEA_HepaRG_STAT3: Life Technologies and Expression Analysis (LTEA) Assay for Signal transducer and activator of transcription (STAT3) using HepaRG (AID 2283529). To be noted: mRNA level, 48 h; actives raise or lower the signal. The procedure, abridged:
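Read-out is STAT3 mRNA level by qRT-PCR, normalized to three housekeeping genes, in human HepaRG liver cells treated for 48 h. Concentrations ran from 100 uM downward in half-log steps; curves were fitted for gain or loss relative to 0.5% DMSO.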

Read-out in test [6]: solute carrier (SLCO1B1), SLCO1B1 (gene 10599)
The test can be described thus: LTEA_HepaRG_SLCO1B1: Life Technologies and Expression Analysis (LTEA) Assay for solute carrier (SLCO1B1) using HepaRG (AID 2283530). The settings on record: mRNA level, 48 h; actives raise or lower the signal. The procedure, abridged: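 Human HepaRG cultures treated for 48 h with an eight-concentration half-log series topping at 100 uM; SLCO1B1 measured by qRT-PCR and fitted bidirectionally relative to DMSO.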

Read-out in test [7]: sulfotransferase 2A1 (SULT2A1), SULT2A1 (gene 6822)
The test can be described thus: LTEA_HepaRG_SULT2A1: Life Technologies and Expression Analysis (LTEA) Assay for sulfotransferase 2A1 (SULT2A1) using HepaRG (AID 2283531). The settings on record: mRNA level, 48 h; actives raise or lower the signal. The procedure, abridged: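 Gene-expression endpoint in a human liver cell line: SULT2A1 mRNA change after 48 h chemical treatment, curves fitted in both directions relative to 0.5% DMSO vehicle. Concentrations spanned eight half-log steps from 100 uM.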

Read-out in test [8]: Transforming Growth Factor (TGFA), TGFA (gene 7039)
Put plainly: LTEA_HepaRG_TGFA: Life Technologies and Expression Analysis (LTEA) Assay for Transforming Growth Factor (TGFA) using HepaRG (AID 2283532). The settings on record: mRNA level, 48 h; actives raise or lower the signal. The procedure, abridged: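 HepaRG (human liver line), 48 h exposure, 8 conc. half-log down from 100 uM, 0.5% DMSO vehicle, duplicates; serum-free induction medium. TGFA mRNA by TaqMan qRT-PCR, ACTB/GAPDH/POLR2A normalization; gain/loss fit vs DMSO.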

Read-out in test [9]: Transforming Growth Factor (TGFB1), TGFB1 (gene 7040)
Put plainly: LTEA_HepaRG_TGFB1: Life Technologies and Expression Analysis (LTEA) Assay for Transforming Growth Factor (TGFB1) Transporter using HepaRG (AID 2283533). To be noted: mRNA level, 48 h; actives raise or lower the signal. The procedure, abridged: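 Eight-point concentration-response (max 100 uM, half-log) in HepaRG under serum-free induction conditions, 48 h. TGFB1 mRNA by qRT-PCR, housekeeping-normalized.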

Read-out in test [10]: TIMP1, TIMP1 (gene 7076)
Put plainly: LTEA_HepaRG_TIMP1: Life Technologies and Expression Analysis (LTEA) Assay for TIMP1 using HepaRG (AID 2283534).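 Further: TaqMan qRT-PCR signal normalized to ACTB GAPDH and POLR2A housekeeping genes.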 The settings on record: mRNA level, 48 h; actives raise or lower the signal. The procedure, abridged: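 TIMP1 induction or repression in HepaRG cells after 48 h chemical exposure (eight concentrations, highest 100 uM), assessed by normalized qRT-PCR with bidirectional fitting to DMSO controls.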

Read-out in test [11]: Tumor necrosis factor receptor 1 (TNFRSF1A), TNFRSF1A (gene 7132)
The test can be described thus: LTEA_HepaRG_TNFRSF1A: Life Technologies and Expression Analysis (LTEA) Assay for Tumor necrosis factor receptor 1 (TNFRSF1A) using HepaRG (AID 2283535). To be noted: mRNA level, 48 h; actives raise or lower the signal. The procedure, abridged:
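Assay uses 48 h chemical treatment of differentiated HepaRG monolayers, tested in duplicate at eight concentrations from 100 uM downward in 0.5% DMSO. mRNA is normalized to ACTB, GAPDH and POLR2A, with induction or suppression fitted relative to vehicle.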

Read-out in test [12]: Thyroid Hormone Responsive (THRSP), THRSP (gene 7069)
The test can be described thus: LTEA_HepaRG_THRSP: Life Technologies and Expression Analysis (LTEA) Assay for Thyroid Hormone Responsive (THRSP) using HepaRG (AID 2283536). The settings on record: mRNA level, 48 h; actives raise or lower the signal. In short, it runs like this: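 mRNA induction or loss relative to 0.5% DMSO vehicle was fitted bidirectionally across an eight-point curve whose highest exposure was 100 uM. Human HepaRG liver cells received chemicals in duplicate over 48 h before RNA extraction.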

Read-out in test [13]: UDP glucuronosyltransferase (UGT1A1), UGT1A1 (gene 54658)
The test can be described thus: LTEA_HepaRG_UGT1A1: Life Technologies and Expression Analysis (LTEA) Assay for UDP glucuronosyltransferase (UGT1A1) using HepaRG (AID 2283538). The settings on record: mRNA level, 48 h; actives raise or lower the signal. In short, it runs like this:
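Differentiated human HepaRG cells in serum-free induction medium were exposed in duplicate for 48 h to eight half-log concentrations up to 100 uM in 0.5% DMSO. UGT1A1 mRNA was quantified by TaqMan qRT-PCR, normalized to ACTB, GAPDH and POLR2A, and fitted bidirectionally against DMSO.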

Read-out in test [14]: UDP glucuronosyltransferase (UGT1A6), UGT1A6 (gene 54578)
The test can be described thus: LTEA_HepaRG_UGT1A6: Life Technologies and Expression Analysis (LTEA) Assay for UDP glucuronosyltransferase (UGT1A6) using HepaRG (AID 2283539). The settings on record: mRNA level, 48 h; actives raise or lower the signal. The procedure, abridged:
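Measures mRNA change in HepaRG hepatic cells exposed 48 h to chemicals (eight-point, maximum 100 uM, 0.5% DMSO vehicle) in serum-free induction medium. Expression normalized to endogenous controls; DMSO served as negative control and baseline.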

Read-out in test [15]: X-box binding protein 1 (XBP1), XBP1 (gene 7494)
The test can be described thus: LTEA_HepaRG_XBP1: Life Technologies and Expression Analysis (LTEA) Assay for X-box binding protein 1 (XBP1) using HepaRG (AID 2283540). To be noted: mRNA level, 48 h; actives raise or lower the signal. The procedure, abridged: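 Eight concentrations (half-log, highest 100 uM, 0.5% DMSO) tested in duplicate on HepaRG cells over 48 h in serum-free induction medium; qRT-PCR of XBP1 normalised to ACTB, GAPDH, POLR2A.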

A short description of test [16]: LTEA_HepaRG_LDH_cytotoxicity: Cytotoxicity Assessment in the Life Technologies and Expression Analysis (LTEA) Assay (AID 2283563; active means hit-call score of the fitted dose curve at least 0.9, where 1 is the maximum). The procedure, abridged: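 Spent-medium LDH after 48 h chemical exposure of HepaRG cells in serum-free induction medium; eight concentrations, half-log dilutions from 100 uM, duplicate wells, fitted upward relative to 0.5% DMSO.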
A short description of test [17]: ATG_XTT_Cytotoxicity: Cytotoxicity Assessment in the Attagene TRANS-FACTORIAL HepG2 Assay (AID 2283584; active means hit-call score of the fitted dose curve at least 0.9, where 1 is the maximum). In short, it runs like this:
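24 h chemical exposure of reporter-transfected HepG2; XTT signal loss vs DMSO indicates cytotoxicity.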

Test [18] is described as follows: TOX21_p53_BLA_p2_viability: Viability Assessment in the Tox21 HCT-116 p53 Agonism Beta-lactamase Assay, Phase 2 (AID 2283591; active means hit-call score of the fitted dose curve at least 0.9, where 1 is the maximum;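 further: compound exposure lasted 16 h at 37 °C; actives lower the ATP signal meaning cytotoxicity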). The procedure, abridged:
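Cytotoxicity readout: CellTiter-Glo ATP luminescence, 30 min at room temperature, after the beta-lactamase read. Cells were HCT116 exposed 16 h at 37C to compounds pin-transferred at 217-fold dilution from DMSO stocks.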

Test [19] addresses Cellular tumor antigen p53 (Homo sapiens) (UniProt P04637). The test can be described thus: TOX21_p53_BLA_p2_ratio: Tox21 HCT-116 p53 Agonism Beta-lactamase Assay, Ratio, Phase 2 (AID 2283592; active means hit-call score of the fitted dose curve at least 0.9, where 1 is the maximum). The procedure, abridged: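 Human colon HCT116 cells with an inducible p53 beta-lactamase reporter are exposed to test chemicals for 16 h at 37C. Reporter induction is read as the 460/530 nm emission ratio after CCF4-AM loading, normalized to DMSO.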

Chain of Nuclear factor erythroid 2-related factor 2 (Homo sapiens) (Q16236 whole entry, looked up): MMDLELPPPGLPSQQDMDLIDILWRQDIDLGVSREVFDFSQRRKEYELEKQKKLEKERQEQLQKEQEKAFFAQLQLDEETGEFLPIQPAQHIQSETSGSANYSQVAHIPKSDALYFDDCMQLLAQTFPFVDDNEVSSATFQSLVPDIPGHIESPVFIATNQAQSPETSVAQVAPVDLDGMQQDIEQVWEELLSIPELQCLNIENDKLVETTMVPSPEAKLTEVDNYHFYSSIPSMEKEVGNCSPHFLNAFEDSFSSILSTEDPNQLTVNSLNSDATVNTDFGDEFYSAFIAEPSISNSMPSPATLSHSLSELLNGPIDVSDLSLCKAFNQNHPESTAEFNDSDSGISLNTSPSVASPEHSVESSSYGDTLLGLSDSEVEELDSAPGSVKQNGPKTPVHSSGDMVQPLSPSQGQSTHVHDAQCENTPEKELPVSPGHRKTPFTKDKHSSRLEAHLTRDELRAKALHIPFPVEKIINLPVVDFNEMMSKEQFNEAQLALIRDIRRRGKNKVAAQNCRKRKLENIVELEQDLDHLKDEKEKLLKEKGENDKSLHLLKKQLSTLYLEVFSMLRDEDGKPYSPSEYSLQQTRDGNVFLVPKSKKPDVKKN
Chain of Cellular tumor antigen p53 (Homo sapiens) (P04637 whole entry, looked up): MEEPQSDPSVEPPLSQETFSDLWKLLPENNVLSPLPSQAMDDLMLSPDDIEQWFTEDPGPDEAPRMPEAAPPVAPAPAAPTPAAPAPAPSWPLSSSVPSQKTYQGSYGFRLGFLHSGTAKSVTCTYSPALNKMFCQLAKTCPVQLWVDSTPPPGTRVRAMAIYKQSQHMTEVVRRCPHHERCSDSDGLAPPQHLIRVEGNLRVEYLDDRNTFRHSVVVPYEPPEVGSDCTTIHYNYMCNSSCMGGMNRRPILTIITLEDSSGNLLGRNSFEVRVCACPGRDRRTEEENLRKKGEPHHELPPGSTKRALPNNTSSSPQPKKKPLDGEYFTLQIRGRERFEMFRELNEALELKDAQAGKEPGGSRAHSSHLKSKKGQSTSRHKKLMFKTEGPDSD
Chain of Signal transducer and activator of transcription 3 (Homo sapiens) (P40763 whole entry, looked up): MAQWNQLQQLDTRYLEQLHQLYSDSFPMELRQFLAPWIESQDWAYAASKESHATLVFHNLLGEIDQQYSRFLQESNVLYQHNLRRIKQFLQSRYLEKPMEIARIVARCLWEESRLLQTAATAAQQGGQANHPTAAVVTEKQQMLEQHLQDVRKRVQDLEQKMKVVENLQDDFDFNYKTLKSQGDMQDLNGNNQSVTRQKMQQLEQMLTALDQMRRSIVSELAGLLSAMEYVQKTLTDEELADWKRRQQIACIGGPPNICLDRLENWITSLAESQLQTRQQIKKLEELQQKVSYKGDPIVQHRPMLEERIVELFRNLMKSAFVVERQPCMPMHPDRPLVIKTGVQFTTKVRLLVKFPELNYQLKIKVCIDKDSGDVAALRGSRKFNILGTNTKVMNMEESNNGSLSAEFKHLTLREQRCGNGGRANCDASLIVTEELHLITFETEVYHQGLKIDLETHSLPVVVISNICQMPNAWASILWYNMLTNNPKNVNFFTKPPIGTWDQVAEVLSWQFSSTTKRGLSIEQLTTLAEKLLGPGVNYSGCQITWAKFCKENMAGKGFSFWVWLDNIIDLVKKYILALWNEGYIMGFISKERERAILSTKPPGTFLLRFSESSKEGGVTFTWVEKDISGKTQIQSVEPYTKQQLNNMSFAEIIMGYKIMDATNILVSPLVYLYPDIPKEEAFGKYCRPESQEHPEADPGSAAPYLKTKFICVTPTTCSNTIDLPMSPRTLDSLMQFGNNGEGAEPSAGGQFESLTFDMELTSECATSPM

Consider `C1CC2OC2CC1C1CO1` (stereo unspecified), for which the compound was classed as inactive in test [1], in test [2], in test [3], in test [4], in test [5] and in [6]. The outcome in [7], in test [8], in [9], in test [10], in test [11] and in [12] was inactive. In addition, the result in test [13], in [14], in [15], in test [16], in test [17] and in test [18] was inactive. Besides, in test [19], the outcome was inactive.

Take `Cc1cccc([N+](=O)[O-])c1`: the compound was classed as inactive in test [2], in test [3], in test [4], in test [5], in [6] and in [7]. Also, the compound was classed as inactive in test [8], in [9], in [10], in test [11], in test [12] and in [13]. The result in test [14], in [15], in test [16], in [17], in [18] and in test [19] was inactive.

A word on the AC50: it is the midpoint of the concentration-response curve, whichever way the signal moves. On to `CCC(C)(CC)c1cc(NC(=O)c2c(OC)cccc2OC)on1`, for which the compound was classed as inactive in test [2], in test [4], in test [5], in test [6], in test [7] and in [8]. Also, the result in test [10], in test [11], in [14], in test [15] and in [16] was inactive. Besides, the AC50 was 14.9 µM (active) in test [3], 50 µM (active) in [9], 41.2 µM (active) in test [12] and 2.8 µM (active) in test [13].

Regarding `CN(C)c1nc(=O)n(C2CCCCC2)c(=O)n1C`, the outcome in test [2], in [3], in test [4], in test [5], in test [6] and in [7] was inactive. In addition, the compound was classed as inactive in test [8], in test [9], in [10], in [11], in [12] and in test [13]. For the same compound, the outcome in test [14], in test [15] and in [16] was inactive.

Take `Cc1cc2c3c(c1)C(c1ccccc1)=N[C@@H](NC(=O)c1ccncc1)C(=O)N3CC2`: the compound was called inactive in test [2], in test [4], in test [5], in [6], in test [7] and in test [8]. Besides, the result in test [9], in [10], in test [11], in test [14], in [15] and in test [16] was inactive. In addition, the outcome in [19] was inactive. For the same compound, the AC50 in test [3] was 50 µM (active); in test [12] it was 22.7 µM (active); in [13], 4.99 µM (active).

`OCC(O)CO`: the result in test [17], in [18] and in test [19] was inactive.

`Nc1ccc(-c2ccc(N)cc2)cc1`: the compound was classed as inactive in test [2], in test [3], in test [4], in [5], in test [6] and in test [7]. Moreover, the call in test [8], in test [9], in test [10], in [11], in test [12] and in test [13] was inactive. Further, the compound was called inactive in test [14], in [15], in test [16], in test [18] and in test [19].

Regarding `CN(C)CCO`, the result in test [2], in [3], in [4], in test [5], in [6] and in test [7] was inactive. The result in [8], in test [9], in test [10], in test [11], in test [12] and in test [13] was inactive. Besides, the compound was classed as inactive in test [14], in test [15], in [16], in test [17], in test [18] and in test [19].
